# Bioassay records as filed in PubChem BioAssay.
# An excerpt weighted towards active compounds, which were near 12% of everything screened.
# JMJD2A Tudor inh: blocks the human JMJD2A Tudor domain | O75164 | Potency, µM (series often up to 114 µM), hits mostly inhibitors | AID 504339 | AlphaScreen JMJD2A-Tudor / H3K4me3 peptide binding | 4.4% of 390,000 active; further: nearly all actives have a fitted effect of over 50% in size
# PI5P4K alpha inh: PI5P4K alpha (human) kinase inhibition; P48426; AID 652105; PI5P4Kalpha enzyme, ADP-Glo luminescence, 60 min; hits give low values; 1.2% of 330,000 active; max response, %; active means max response of -50% or lower; inconclusive means between -30% and -50%; inactive means -30% or higher; further: value at the top dose of about 77 µM
#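 Controls without substrate or without enzyme flank wells where PI5P4Kalpha converts substrate using 5 microM ATP (final). Incubation lasts 60 minutes at room temperature; ADP formed is read by ADP-Glo luminescence.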
# HP1b chromo inh: inhibitors of HP1-beta chromodomain binding to methylated histone tails; AID 540317; 0.56% of 390,000 active; AlphaScreen HP1-beta / biotin-H3K9me3 peptide binding; Potency, µM (highest dose often 114 µM), actives largely listed as inhibitors; further: nearly all actives have a fitted effect of over 70% in size
#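 AlphaScreen: HP1-beta (50 nM) preformed 30 min with biotin-H3(1-18)K9me3 peptide (50 nM) in PBS pH 7.4, 0.01% Tween-20. Compound added for 30 min at RT, then streptavidin donor/nickel chelate acceptor beads (10 ug/mL) for 30 min.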
# BAZ2B inh: blocks human BAZ2B. 4.4% of 360,000 active. Q9UIF8. Potency, µM (highest dose often 114 µM), usual class: inhibitors. AlphaScreen BAZ2B-H3K14Ac peptide displacement. AID 504333; further: nearly all actives have a fitted effect of over 60% in size
#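 BAZ2B (50 nM) with biotin-H3(5-23)K14Ac peptide (50 nM) in PBS pH 7.4, 0.01% Tween-20, preformed 30 min, then compound 30 min at room temperature; top concentration 110uM. AlphaScreen streptavidin donor/nickel chelate acceptor beads (10 ug/mL final), 20 min dark, signal read.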
# PLK1 PBD block: blocks phosphopeptide binding to human PLK1 polo-box domain; P53350; Plk1 PBD binding of FITC phosphopeptide, fluorescence polarization; Potency, µM, hits mostly inhibitors; 2.8% of 360,000 active; AID 720504; further: series mostly up to about 57 µM; nearly all actives have a fitted effect of over 65% in size
# Target sequence (P53350 whole entry, looked up, the tested form may be a part): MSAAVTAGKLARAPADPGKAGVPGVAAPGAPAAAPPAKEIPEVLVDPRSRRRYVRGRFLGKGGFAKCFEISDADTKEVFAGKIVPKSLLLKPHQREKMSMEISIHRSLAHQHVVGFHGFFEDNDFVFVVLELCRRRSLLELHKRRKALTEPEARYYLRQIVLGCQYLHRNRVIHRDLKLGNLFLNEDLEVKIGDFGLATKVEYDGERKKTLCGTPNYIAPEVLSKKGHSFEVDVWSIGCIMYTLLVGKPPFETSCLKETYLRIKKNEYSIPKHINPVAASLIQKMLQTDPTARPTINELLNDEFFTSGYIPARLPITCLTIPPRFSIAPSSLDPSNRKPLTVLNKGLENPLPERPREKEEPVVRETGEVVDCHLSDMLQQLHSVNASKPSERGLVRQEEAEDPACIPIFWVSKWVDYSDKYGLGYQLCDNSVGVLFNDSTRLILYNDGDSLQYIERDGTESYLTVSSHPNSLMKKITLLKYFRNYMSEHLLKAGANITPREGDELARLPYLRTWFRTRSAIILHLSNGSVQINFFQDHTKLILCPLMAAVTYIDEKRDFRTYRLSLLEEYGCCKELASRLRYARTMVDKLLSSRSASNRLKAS
# G9a block: inhibitors of human histone lysine methyltransferase G9a; Potency, µM (highest dose often 102 µM), hits mostly inhibitors; Q96KQ7; 8.8% of 350,000 active; G9a H3K9 monomethylation, AlphaScreen, 2 h; further: nearly all actives have a fitted effect of over 75% in size
#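 Chemiluminescent proximity detection of H3K9 monomethylation, read after 10 min bead incubation in the dark. Reaction: 20 nM G9a, 500 nM biotin-H3K9 peptide, 20 uM SAM cofactor, 2 h, room temperature, following 15 min enzyme-compound preincubation.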
# A number is an active result; - = inactive; ? = inconclusive; . = no result shown; [ ] = remark or other dose. Unless noted, the call rests on the fitted dose curve; in most records, active means well fitted curve in the direction sought with a large enough effect; inconclusive means small, poorly fitted or top-dose-only effect, or another doubt; inactive means no such curve, though single readings can be large; an effect the other way counts as inactive or inconclusive.
SMILES,JMJD2A Tudor inh,PI5P4K alpha inh,HP1b chromo inh,BAZ2B inh,PLK1 PBD block,G9a block
CN(C)C(=O)CSc1nc2cc(S(=O)(=O)N3CCOCC3)ccc2o1,-,-,-,.,21µM,.
COc1ccccc1CNC(=O)CN(C)S(=O)(=O)c1ccc(Br)s1,-,-,-,-,-,-
Fc1cccc(F)c1CN1CCN(c2ncccn2)CC1,?,.,-,-,-,-
Cc1ccc(-n2c(C)cc(/C=N/NC(N)=S)c2C)cc1,?,-,-,?,-,?
CCCC(=O)N1CCC1(C)C(=O)Nc1cccc(OC(C)C)c1 (stereo not drawn),.,-,.,.,-,.
CCN1C(=O)[C@@H]2[C@@H](c3ccc(-c4ccc(F)cc4)cc3)N3CCCC[C@@]3(C(=O)OC)[C@@H]2C1=O,-,-,-,-,-,-[2.33 µM]
CN1CCC(N(C)C(=O)c2ccc(Cl)c(S(=O)(=O)Nc3cc(Cl)ccc3Cl)c2)CC1,-,-,-,-,-,-[12.7 µM]
CCCCCCN1C(=O)C(O)=C(C(C)=O)C1c1ccccc1[N+](=O)[O-] (stereo not drawn),-[11.4 µM],-,-,?,-,50µM
O=C(NCC(c1cccnc1)N1CCN(Cc2ccccc2)CC1)C(=O)Nc1cccc(F)c1 (stereo not drawn),-,.,-,-,.,-
Cc1cc(C)cc(OCc2cc(=O)n3c(-c4ccccc4)csc3n2)c1,?,.,-,79.4µM,.,-
CN(C)S(=O)(=O)c1cccc(NC(=O)c2ccncc2)c1,-,-,-,-,-,-
COc1cccc(-c2nnc(SCc3ccc(C#N)cc3)n2Cc2ccco2)c1,?,-,-,-,-,35µM
COc1ccc(Cl)cc1NC(=O)CN(C)C(=O)CCNC(=O)c1ccccc1OC,-,-,-,-,-,-[12.7 µM]
CN(C)c1ccc(NC(=O)CSc2nc3ccccc3c(=O)n2C2CCCCC2)cc1,7.9µM,.,?,10µM,-,7.9µM
Cc1ccc(CNc2ncnc3c2cnn3C2CCCCO2)cc1 (stereo not drawn),-,-,-,.,-,.
COc1cc(SC#N)ccc1N=Cc1c(C)[nH]n(-c2ccc(C)cc2C)c1=O,-,-,-,-,8.4µM,13µM
C/C(=N\OCc1nc2ccccc2c(=O)n1/N=C/c1cc([N+](=O)[O-])ccc1O)c1ccccc1,-,-54,-,-,-,40µM
COc1cccc(CNC(=O)c2ccc(NC(=O)N3CC(C)Sc4ccccc43)cc2)c1 (stereo not drawn),-,.,-,-,.,-
CCc1cccc(C)c1NC(=O)CCn1nc(C)c2c(C)n(-c3ccccc3)nc2c1=O,-,.,-,-,.,-
O=C(CNCc1ccccn1)Nc1cc(S(=O)(=O)N2CCCCC2)ccc1Cl,79µM,-,-,.,-,-
Cc1cccc(C(=O)OCC(=O)NC(=O)c2ccccc2)c1O,-,-,-,79µM,-,-[0.501 µM]
Cc1ccc(-c2noc(CN(C(=O)COc3cc(C)cc(C)c3C)C(C)C)n2)cc1,-,.,-,-,.,-
CC(=O)N1CCN(Cc2nc3cc(NC(=O)c4cccs4)ccc3n2C)CC1,-,-,-,-,-,-
OC(CN1c2ccccc2Sc2ccccc21)Cn1nnc2ccccc21 (stereo not drawn),?,-,?,-,-,20µM
CC(C)c1nc2ccc(Br)cn2c1NC1CCCC1,-,-,-,?,-,45µM
SMILES,JMJD2A Tudor inh,PI5P4K alpha inh,HP1b chromo inh,BAZ2B inh,PLK1 PBD block,G9a block
Cc1ccc(NC(=O)c2ccccc2OCC(=O)Nc2ccccc2F)cc1S(=O)(=O)N(C)C,-,-,-,-,-,-
CCOc1cc(/C=C/C(=O)c2ccc(OC)c(CN3CCOCC3)c2)cc(Br)c1O,?,-,-,?,-,45µM
CSc1ccc(-c2cc3c(c4c2ccn4C)C2CCC3O2)cc1 (stereo not drawn),.,-,.,.,-,.
CCCCCCSc1cc(-c2nc3ccc(C)cn3c2NCc2ccccc2)ccc1OC,?,-,-,-,-,-[2.33 µM]
COc1ccc(C(=O)N/N=C(\C)CC(=O)Nc2ccc(N(C)C)cc2)c(OC)c1,?,-,?,40µM,-,-[0.501 µM]
CCOc1ccc(CCNC(=O)Cn2ccc3cc(S(=O)(=O)N4CCCCC4)ccc32)cc1,-,.,-,-,.,?
CCOC(=O)C1CCCN(C(=O)Cn2sc3nc(C)cc(C)c3c2=O)C1 (stereo not drawn),5.62µM,-80.9,?,-,1.5µM,1.58µM
